Reference: PubChem BioAssay (NCI)
About 83,000 compounds went through this panel and 20% of them were active in at least one assay; those are over-represented in the sample as a whole.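 Treatment: one concentration, 48 hours, 96-well format. Scoring: percent growth, with anything below 10 considered active.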 A number with no mark means an inactive call. Calls of active or inactive are those of the source.

Legend:
Assay in all cases: NCI-60 one-dose screen, 48 h (100 = growth as untreated, 0 = no growth, -100 = all killed)
Conditions in all cases: 10 µM unless noted
T-47D breast = system: T-47D breast
BT-549 breast = system: BT-549 breast
MDA-MB-435 melanoma = system: MDA-MB-435 melanoma
SW-620 colon = system: SW-620 colon
MCF7 breast = system: MCF7 breast
HCT-116 colon = system: HCT-116 colon
HCC-2998 colon = system: HCC-2998 colon
KM12 colon = system: KM12 colon

Row | SMILES | growth (T-47D breast) | growth (BT-549 breast) | growth (MDA-MB-435 melanoma) | growth (SW-620 colon) | growth (MCF7 breast) | growth (HCT-116 colon) | growth (HCC-2998 colon) | growth (KM12 colon)
1 | O=C1NC(=S)S/C1=C\c1cc(Br)ccc1O | 82.9% | 104% | 105% | 97.6% | 106% | 103% | 103% | 90.6%
2 | COc1ccc(Oc2ccccc2NC(=O)CNC(=O)c2cccc3ccccc23)cc1 | 41.6% [5 µM] | 30.9% [5 µM] | 1.66% [5 µM] (active) | 25.6% [5 µM] | 23.5% [5 µM] | 10.9% [5 µM] | 33.7% [5 µM] | 26.5% [5 µM]
3 | CCN(CC)CCNCC(=O)Oc1ccc(/C=C/C(=O)CC(=O)/C=C/c2ccc(OC(=O)CNCCN(CC)CC)c(OC)c2)cc1OC | 26.6% | -49.4% (active) | -30% (active) | -26.5% (active) | 11.6% | -9.15% (active) | -24.9% (active) | -19.5% (active)
4 | O=C(Nc1nc2ccc(OC(F)(F)F)cc2s1)c1ccc(F)cc1 | -10.8% (active) | 39.2% | 15.1% | 13.3% | -0.0548% (active) | -28% (active) | 3.77% (active) | 2.23% (active)
5 | COC(=O)c1cc2oc(/C=N\NC(=O)c3cc4oc(C)c(C)c4[nH]3)cc2[nH]1 | 90.2% | 91.3% | 96.6% | 108% | 86.8% | 101% | 101% | 108%
6 | Fc1ccccc1C1c2ccccc2-c2nccn21 (stereo not drawn) | 91.3% | 106% | 108% | 107% | 101% | 90.1% | 103% | 93.8%
7 | O=C(NCCCl)NCCN1c2nc3ccccc3cc2Sc2cc3ccccc3nc21 | 69% | 40.3% | 58.5% | 41.3% | 18.3% | 31.3% | 35.1% | 71.9%
8 | CC1C(=O)NC2=Nc3ccccc3C(=O)NN21 (stereo not drawn) | 81.4% | 96.9% | 111% | 97.8% | 73.9% | 90.4% | 100% | 101%
9 | Cc1n(Cc2ccc3ccccc3c2)cc[n+]1Cc1ccc2ccccc2c1 | 0.847% (active) | -13.6% (active) | -14.6% (active) | 18.7% | 7.52% (active) | 6.14% (active) | 7.45% (active) | -9.94% (active)
10 | CCCCN1c2nc3ccccc3cc2Sc2cc3ccccc3nc21 | 13.7% | 97.1% | 151% | 94.4% | 7.26% (active) | 95.1% | 86.5% | 68.3%
11 | O=C(Nc1ccc(Cl)cc1)Nc1nc2ccc(OC(F)(F)F)cc2o1 | 41.1% | 146% | 112% | 98.4% | 76.6% | 85% | 140% | 68.3%
12 | CCSc1nc(-c2cccs2)n2nc(-c3ccco3)cc2n1 | 43.1% | 113% | 111% | 102% | 32.9% | 94.8% | 105% | 82.5%
13 | CN1CCN(CCCCCN=c2cc3c(=O)n(CCCCCN4CCN(C)CC4)c(=O)c4c(NCCCCCN5CCN(C)CC5)cc5c(O)n(CCCCCN6CCN(C)CC6)c(=O)c2c5c4-3)CC1 | 16.5% | 11.4% | -41.5% (active) | 21.9% | -6.01% (active) | 2.16% (active) | 29.1% | 2.69% (active)
14 | Cc1[nH]cnc1/C=C1\SC(N2CCCCC2)=NC1=O | 104% | 105% | 108% | 107% | 108% | 106% | 101% | 114%
15 | CC(C)N(Cc1ccccc1)c1c(S)ssc1=S | 18.2% | -4.86% (active) | 11.8% | 9.47% (active) | 3.04% (active) | 5.93% (active) | 24.8% | 11.5%
16 | O=C1CSC(c2ccccc2Cl)N1c1nnc(Cn2nnc3ccccc32)o1 (stereo not drawn) | 50.5% | 98.9% | 93.4% | 93.2% | 86.8% | 60.1% | 86.4% | 77.1%

Row | SMILES | growth (T-47D breast) | growth (BT-549 breast) | growth (MDA-MB-435 melanoma) | growth (SW-620 colon) | growth (MCF7 breast) | growth (HCT-116 colon) | growth (HCC-2998 colon) | growth (KM12 colon)
17 | CC(C)Sc1nc(Cl)c(C#N)c(-c2ccc(F)cc2)n1 | 98.1% | 108% | 101% | 72.2% | 96.4% | 62% | 112% | 107%
18 | CC(C)N(Cc1ccccc1)c1c(Cl)ssc1=O | 98.9% | 90.9% | 108% | 110% | 101% | 99.9% | 113% | 106%
19 | Cc1ccc(N/N=C(/C(=O)c2ccc(Cl)cc2)c2nc(C)cc(=O)[nH]2)cc1 | 88.3% | 118% | 123% | 93.7% | 91% | 86.9% | 116% | 115%
20 | COc1cccc2c1C(=O)c1c(O)c3c(c(O)c1C2=O)C[C@@](O)(C(C)=O)C[C@@H]3O[C@H]1C[C@H](N)[C@H](O)[C@H](C)O1 | -12.2% (active) | -58.8% (active) | -98.7% (active) | -12.8% (active) | 0% (active) | 0.333% (active) | -70.4% (active) | -14.9% (active)
21 | CCOc1cc(/C=C/C(=O)CC(=O)/C=C/c2ccc(OC(=O)CNc3nc4ccc(OC)cc4s3)c(OCC)c2)ccc1OC(=O)CNc1nc2ccc(OC)cc2s1 | 79.7% | -1.58% (active) | -22.2% (active) | 17.9% | 9.28% (active) | 4.31% (active) | 39.6% | 9.4% (active)
22 | COc1cc(/C=C/C(=O)c2c(C)n([O-])c3ccc(Cl)cc3[n+]2=O)cc(OC)c1OC | 58.6% | 53.8% | 84.1% | 82.2% | 42.2% | 62.6% | 106% | 96.2%
23 | CCC(=O)Nc1cc2c(cc1Cl)-c1ccccc1C2 | 85.2% | 86.1% | 113% | 101% | 95.2% | 99.2% | 87% | 95.2%
24 | COc1cccc(-c2nc(-c3ccc(N)cc3)co2)c1 | 105% | 110% | 93.3% | 113% | 98.9% | 91.5% | 122% | 99.2%
25 | NS(=O)(=O)c1ccc(-n2ncc3c(N/N=C/c4ccccc4)ncnc32)cc1 | 94.6% | 113% | 88.4% | 94.6% | 91% | 83.2% | 74.7% | 102%
26 | C1CCC(C(CC2CCCCN2)C2CCCCC2)CC1 (stereo not drawn) | -48.9% (active) | 41.1% | -73.8% (active) | -84.6% (active) | -62.6% (active) | -94.1% (active) | -90.6% (active) | -54.1% (active)
27 | Cc1nn2c(/C=C3/C(=O)Nc4cc(Cl)ccc43)c(-c3ccccc3)nc2s1 | -63% (active) | 15.4% | -14.8% (active) | -26.8% (active) | 21% | -79% (active) | 120% | 78.7%
28 | CN(C)c1ccc(-n2nc3ccccc3n2)cc1 | 78.4% | 91.6% | 100% | 95.9% | 89.9% | 77% | 75.3% | 108%
29 | O=C1/C(=C/c2ccccc2O)C(=S)SN1Cc1ccco1 | 54.2% | 93.5% | 56.4% | 108% | 15.7% | 87.1% | 108% | 69.5%
30 | O=C1c2cc3c(cc2-c2c1c1ccc(Cl)cc1c(=O)n2CCCNCCO)OCO3 | -67.1% (active) | -63.7% (active) | -85% (active) | -73.2% (active) | -73.1% (active) | -74.2% (active) | -89% (active) | -78.4% (active)
31 | O=C(O)c1ccc2cccnc2c1O | 10.3% | -16.5% (active) | 10.1% | 26.1% | 10.8% | 2.32% (active) | 10.2% | 15.1%
